This note sets out measurements from PubChem BioAssay (NCI).

SMILES strings stand for the structures. About 83,000 compounds went through this panel and 20% of them were active in at least one assay; those are over-represented in the sample as a whole.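 48-hour exposure, single concentration, 96-well plates; percent growth endpoint where 0 means no net growth. Active: below 10.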 Active and inactive are the calls of the source.

The test relates to HL-60(TB) leukemia. As to the kind of experiment: NCI-60 one-dose screen, 48 h (100 = growth as untreated, 0 = no growth, -100 = all killed). The conditions noted are these: 10 µM unless noted.
On to `Cc1nc2ccccc2c(/C=C/c2ccc(Cl)cc2)c1C(=O)/C=C/c1ccc(Cl)cc1`, for which the growth was -34.6% (active).
The same measure for `CC(=O)Oc1c(Cl)c(Cl)c(Cl)c(Cl)c1Cl`: 82.2% (inactive); for `COc1ccc(OC)c(NCC(=O)n2nc(/C=C\c3ccc(O)c(OC)c3)cc2/C=C\c2ccc(O)c(OC)c2)c1`: -8.64% (active); for `Cc1[nH]c(=O)[nH]c(=O)c1CCSSCCc1c(C)[nH]c(=O)[nH]c1=O`: 99.5% (inactive).
With `COC(=O)/C(CCC=C(C)C)=C1\[C@@H](OC(C)=O)C[C@@]2(C)[C@H]1C[C@@H](O)[C@H]1[C@@]3(C)CC[C@H](NCCN)[C@@H](C)[C@@H]3CC[C@@]12C`, the growth is -47.4% (active).
The same measure for `C=C(C)[C@@H]1CC[C@]2(C(=O)N3CCN(C)CC3)CC[C@]3(C)[C@H](CC[C@@H]4[C@@]5(C)CC(=C/c6ccncc6)/C(=N/O)C(C)(C)[C@@H]5CC[C@]43C)[C@@H]12`: 40.4% (inactive); for `CCOC(=O)C1=C(N)Oc2c(sc3c(F)cccc23)C1c1ccc(O)cc1` (configuration not stated): 18.4% (inactive).
Turning to `COCCn1cc(-c2nc(-c3cccnc3)cs2)c2cc(F)ccc21`, the growth is 93.4% (inactive).
The figure for `COc1cccc(-c2nn(-c3ccccc3)cc2-c2ccnc(NCCCNC(=O)c3ccc(F)cc3)c2)c1` is 19.3% (inactive); for `Cc1ccc(NC(=O)CN2CCOCC2)cc1Cl` it is 74.2% (inactive).
For `CCCCC(=O)Nc1ncc(Cc2ccc(Cl)cc2)s1`, the growth was 66.1% (inactive).
The figure for `C#Cc1cccc(NC(=O)c2ccccc2NC(=O)CCl)c1` is 91.6% [8.25 µM] (inactive).
